The campaign covered roughly 69,000 compounds. About 8,600 (12%) showed an effect of 50% or more. The sample as a whole holds a higher share of strong results than the screen did.
tested on: Plasmodium berghei; test: Screen against P. berghei liver stage (PbLuc), transformed with Luciferase, at 10uM; type: functional, HepG2; conditions: tested at 10 uM

Row | SMILES | INHIBITION [%]
1 | Cc1ccc(-c2nc(CNCCn3cccn3)cs2)o1 | 10.8
2 | COc1ccc2c(c1)CCN(CCC(=O)NC1CCCCC1)CC2 | 6.8
3 | COCCn1c2c(ccc1=O)CC(NCc1cnn(C)c1)CC2 (stereo unspecified) | 55.7
4 | O=C(COCc1ccccc1Cl)N1CCN(c2cnccn2)CC1 | -9.51
5 | Cc1nnc(SCC(=O)Nc2csc3nc(=O)c(C)nn23)s1 | 36.3
6 | CCn1nccc1CNc1[nH]cnc2nc(C)nc1-2 | 26.4
7 | Cn1cc(C2CCCN2Cc2csc(C3CCCC3)n2)cn1 (stereo unspecified) | 42
8 | CNC(=O)c1ccc(C(=O)N2CCCC2c2c(C)nn(C)c2C)cn1 (stereo unspecified) | 31.2
9 | Cc1cc(=O)c2ccccc2n1CC1CCCN(C)C1 (stereo unspecified) | -9.92
10 | Cc1ncsc1CNC(=O)N(Cc1ccccc1)CC(C)(C)O | 47.4
11 | Cn1c(=O)[nH]c2cc(C(=O)OCCCn3ccccc3=O)ccc21 | 60
12 | CCS(=O)(=O)N1CCCN(CCCOC)CC1 | 63
13 | COCCN1CC2(CCCN(c3ncc(Cl)cc3F)C2)CCC1=O (stereo unspecified) | 78.5
14 | O[C@@]1(Cn2cnc(Cl)c2Cl)CCCN2CCCC[C@@H]21 | 40.3
15 | Cc1ncsc1C(=O)N1CCCC1c1c(C)nn(C)c1C (stereo unspecified) | 16.6
16 | CCc1noc(C)c1C(=O)N1CCCC(n2nc(C)nc2C)C1 (stereo unspecified) | -19.85
17 | Cc1nc(CN2CCN(Cc3ccoc3)Cc3cccnc32)cs1 | 21.6
18 | CN1CC(C(=O)NCCc2ccc3c(c2)OCCO3)CC1=O (stereo unspecified) | 27.7
19 | O=C(NC1CCN(c2ncccn2)CC1)c1cccc(-n2ccnc2)c1 | -2.94
20 | CN(Cc1nnc2n1CCC2)C(=O)c1ccc2c(c1)OCCCO2 | 26.4
21 | O=C(N1CCOCC1)N1CCC2(CC1)CN(c1ccccn1)CCO2 | 67.2
22 | Cc1cccc(NC(=O)c2ccc(OCc3nnnn3C)cc2)n1 | -83.3

Row | SMILES | INHIBITION [%]
23 | CSCCC(=O)N1CCC(CCC(=O)NCC2CCCO2)CC1 (stereo unspecified) | 8.51
24 | O=S(=O)(Cc1ccc(F)cc1)NCc1ccco1 | 52.1
25 | COc1ncc(NCc2ccc(C#N)cc2)cc1C(N)=O | 8.12
26 | COCCN1CCC2(CC1)COc1ccccc1S(=O)(=O)N(C)C2 | -4.32
27 | CCOC1COC2(CCN(Cc3ccc(C)c(C)c3)CC2)C1 (stereo unspecified) | 30.9
28 | CCOc1ccc(C(=O)CCC(=O)N(C)Cc2noc(C)n2)cc1C | 11.9
29 | Cc1ccc(C(=O)N2CCN(Cc3cccs3)CC2)c(=O)[nH]1 | 3.865
30 | CCC(C)(CC)NC(=O)COc1nn(C)c2nc(C)cc(C)c12 | 48.1
31 | Cc1nc(C)c(C(=O)NCCNc2ncccn2)s1 | 38.8
32 | CCc1cnc(N2C[C@@H]3C[C@H](C(=O)NC4CCC4)[C@H](C2)O3)nc1 | 5.63
33 | CC(C)(C)NC(=O)NC(=O)CN1C=Nc2ccccc2S1(=O)=O | 44.3
34 | Cc1cc(C)n2c(CCCNS(=O)(=O)c3ccc(F)cc3)nnc2n1 | 15.4
35 | CCC1=N[C@@]2(CC[C@@H]3CN(CC4CC4)C[C@@H]32)C(=O)N1CC | 7.31
36 | CCN(CC)C(=O)COc1nc(C(C)C)no1 | 53.1
37 | N#CCCN(C(=O)CN1CCCC1Cc1ccccc1)c1ccccc1 (stereo unspecified) | 38.5
38 | Cc1noc(C)c1CN1CCC2(COCc3cnc(N(C)C)nc32)C1 (stereo unspecified) | 1.9
39 | Cc1cc(S(=O)(=O)NC(=O)CCc2cncc(F)c2)c(C)s1 | 24.3
40 | Cc1nc(CN2CCCC(NCc3cnn(C)c3)C2)no1 (stereo unspecified) | -10.6
41 | CN(C)S(=O)(=O)N1C[C@H]2CC[C@@H](C1)N(Cc1ccc3nsnc3c1)C2 | 45.1
42 | Cc1nc(C)n(CC2CN(Cc3ccc4c(c3)OCCO4)CCO2)n1 (stereo unspecified) | 1.78
43 | Cc1ccnc(CC(C)N(C)c2cc(CN)nc(C)n2)c1 (stereo unspecified) | 66.5
44 | O=C(NCc1ccc(Cl)s1)NCc1nnc2n1CCCCC2 | -10.6

Row | SMILES | INHIBITION [%]
45 | COCCC(=O)N[C@H]1CN(c2nc(C)c3c(n2)CCCC3)C[C@@H]1C1CC1 | 20.4
46 | CSCCC(=O)N1CCN(CC(O)C(C)(C)C)CC1 (stereo unspecified) | -46.4
47 | CN(C)C(=O)CN(C)C(=O)c1cnc(Cc2ccc(F)cc2)s1 | 2.37
48 | O=C(c1ccsc1)N1CCC(c2nnc(C3CC3)o2)CC1 | 14.3
49 | O=C(c1ccncc1)N1CC[C@H]2[C@H]1CCN2S(=O)(=O)C1CC1 | -69.3
50 | CCc1nc(CN2CCOC(Cn3cncn3)C2)no1 (stereo unspecified) | -7.31
51 | Cc1noc(C)c1CN1CCn2cc(CN3CCCC3)nc2C1 | -15.2
52 | CN(C)CCN(C)C[C@@H]1CN(C(=O)NC2CCCC2)C[C@@H]1CO | 27.4
53 | COc1c(CNCCNC(=O)c2ccccc2F)c(C)nn1C | -7.31
54 | CCS(=O)(=O)N1C[C@H]2CCC[C@@]2(COc2ccccn2)C1 | -23.7
55 | COc1ccc(Br)cc1CN(C)C(C)c1nc(C)no1 (stereo unspecified) | 4.82
56 | CCc1c(-c2ccccc2)nc2c(c(C)c(C)n2CCN(C)C)c1N | 45
57 | COc1ccc(CNc2cnn(CC(F)F)c2)cc1 | 64.9
58 | CC(C)NC(=O)CNC(=O)N1CCc2c([nH]c3ccc(Cl)cc23)C1 | -22.9
59 | Cc1cc(CCC(=O)Nc2nncs2)nc(C2CCCN2)n1 (stereo unspecified) | 5.11
60 | O=C([C@@H]1C[C@@H]2CCN(C3CCOCC3)C[C@@H]2O1)N1CCCC1 | -24.1
61 | Cc1nnc(SCCCNc2cc(C3CC3)ncn2)s1 | 58.8
62 | CN(C)[C@@H]1CCN(CC2CC2)[C@H]1Cc1cnn(C)c1 | 1.94
63 | Cc1cc(C)n(CCN2CCN(C(=O)c3ccc(Br)o3)CC2)n1 | -13.3
64 | CC(C)N(C)S(=O)(=O)c1ccc2c(c1)CCN(C(=O)c1ccccn1)C2 | -12.1
65 | CSC1(CNC(=O)NC(C)c2ccc(F)c(F)c2)CCOCC1 (stereo unspecified) | 65.3
66 | Cc1n[nH]c(C)c1NC(=O)CCc1cccc(C2CCCN(C)C2)n1 (stereo unspecified) | 29.3

Row | SMILES | INHIBITION [%]
67 | COCc1nc2cc(NCc3csc(C)n3)ccc2o1 | 14.9
68 | Cc1ccnc(NC(=O)C2CCN(CCCn3ccnc3C)CC2)c1 | 44.3
69 | Cc1cc(CNCc2c(C(C)C)nn(C)c2N2CCOCC2)no1 | 28.8
70 | CSc1ccc(C(=O)C2CCCN(C(=O)CCCn3cncn3)C2)cc1 (stereo unspecified) | 22.2
71 | CCCNC(=O)c1nn(CC)cc1Cl | 24.2
72 | O=C(c1cncnc1)N1CCCC(c2nccs2)C1 (stereo unspecified) | 13.54
73 | COCCC(=O)N1CCC(c2ncncc2-c2ccnc(N)c2)C1 (stereo unspecified) | 0.696
74 | CCn1cc(-c2cc(C(F)(F)F)n(CCCN)n2)cn1 | 8.53
75 | COc1cccc(C2(CNC(C)c3nnc(C)o3)CCCC2)c1 (stereo unspecified) | 3.03
76 | CC(C)CN1CCS(=O)(=O)[C@@H]2CCN(S(=O)(=O)C3CC3)CC[C@@H]21 | 12.1
77 | CCN(CC(=O)Nc1cc(Cl)ccc1C)C(=O)c1ccc(=O)[nH]n1 | 23.2
78 | Cc1ccc2c(c1)nc1n2[C@@H](CNC(=O)c2ccccn2)COC1 | 57
79 | CCN(CC(C)C#N)C(=O)CNc1ccc(C(N)=O)c(C)c1 (stereo unspecified) | 92.5
80 | Cc1cn(-c2ccccc2)nc1NS(=O)(=O)c1ccc(C(=O)O)cc1 | 20.9
81 | Cc1cc(C)nc(CCNc2nccc(CCC(F)(F)F)n2)n1 | 38.2
82 | CC(C(=O)NCC(C)(C)c1ccc2c(c1)OCO2)n1ccnc1 (stereo unspecified) | 29.8
83 | COc1cc(CN2CCC(COCc3ccccc3)CC2)cc(OC)c1 | 33.7
84 | Cc1ccc(CN2CCC(n3cc(C(O)c4ccccc4)nn3)CC2)o1 (stereo unspecified) | 48.5
85 | O=C1CC2(CCCNC2)C(=O)N1Cc1ccc(F)cc1 (stereo unspecified) | 4.06
86 | Cc1cc(N2CCOC(c3ccncn3)C2)ncn1 (stereo unspecified) | 26.7
87 | CCc1ccc(Cn2nccc2NC(=O)C2CCS(=O)(=O)C2)cc1 (stereo unspecified) | 11.8
88 | CN(c1ccc(CNc2c(Cl)cccc2C#N)cc1)S(C)(=O)=O | 36.9

Row | SMILES | INHIBITION [%]
89 | CCOc1ccnc(NCCc2nc(C)cc(=O)[nH]2)n1 | 23.3
90 | Cc1nc(CN2CCC(C(=O)O)(n3ccc(C(C)C)n3)CC2)co1 | -35.2
91 | Cc1noc(C2CCC3(CCN(C(=O)c4cnn(C)c4)CC3)O2)n1 (stereo unspecified) | 44.1
92 | OC(CN(Cc1ccccc1)Cc1cscn1)c1cccs1 (stereo unspecified) | 9.72
93 | CCC(=O)NCC(c1ccc(SC)cc1)N1CCc2sccc2C1 (stereo unspecified) | 28.3
94 | CCC(NC(=O)C1CCN(C(C)C)CC1)c1cn2cccnc2n1 (stereo unspecified) | 57.5
95 | CS(=O)(=O)NC[C@]12COC[C@H]1CN(CC1CCC1)C2 | 66.6
96 | O=C(c1ccccn1)N1CCN(c2ccc(-c3cccnc3)nn2)CC1 | 21.6
97 | O=C(CN1CCOc2ccccc2C1)N1Cc2cnn(CCO)c2C1 | 71.5
98 | CC(C)n1cc(C(=O)NCC(CO)Cc2cccs2)cn1 (stereo unspecified) | 5.78
99 | CC(=O)Nc1ncc(S(=O)(=O)Nc2ccccc2F)s1 | 15.9
100 | O=C(COCC(=O)N(c1ccccc1)c1ccccc1)N1CCOCC1 | 13.3
101 | CSCCc1c(-c2ccccc2)ncn1CC(C)(C)N1CCOCC1 | 69.3
102 | CNc1ncc(-c2csc(NC(=O)C[C@H]3COCCN3)n2)cn1 | 24.8
103 | COc1ccc(C)cc1CN1CCOC(Cn2nc(C)nc2C)C1 (stereo unspecified) | -10.6
104 | O=C1CC(NS(=O)(=O)NCc2ccccc2)CN1c1ccccc1Cl (stereo unspecified) | 55
105 | COCCN1CCOCC2(C1)CN(C(=O)c1conc1C)CCO2 (stereo unspecified) | 53.4
106 | OC1CCN(c2ccc(CNc3nc4ccccc4s3)cc2F)CC1 | 59.4
